Results on 13 compounds are retold here after PubChem BioAssay (Tox21).

Records with an inconclusive call do not appear. The source made the active and inactive calls. Unless noted, calls follow the shape of the dose curve; as a rule, active = well fitted curve in the direction sought with a large enough effect in the repeat runs; inconclusive = weak or mixed curves; inactive = no such curve, though single readings can be large; an effect the other way counts as inactive or inconclusive.

The nature of experiment [1]: qHTS assay to identify small molecule antagonists of the glucocorticoid receptor (GR) signaling pathway - cell viability counter screen (AID 720693; also: nearly all actives have a fitted effect of over 55% in size). (In general: Quantitative high-throughput screening tests each substance at several concentrations.)
A short description of experiment [2]: qHTS assay for identifying genotoxic compounds that show differential cytotoxicity against isogenic chicken DT40 cell lines with known DNA damage response pathways - Rev3 mutant cell line (AID 743014). Also: nearly all actives have a fitted effect of over 55% in size.
Experiment [3] is described as follows: qHTS assay for identifying genotoxic compounds that show differential cytotoxicity against isogenic chicken DT40 cell lines with known DNA damage response pathways - Rad54/Ku70 mutant cell line (AID 743015). Also: nearly all actives have a fitted effect of over 60% in size.
A short description of experiment [4]: qHTS assay to identify small molecule antagonists of the androgen receptor (AR) signaling pathway - cell viability counter screen (AID 743033; also: nearly all actives have a fitted effect of over 45% in size).
Experiment [5] is described as follows: qHTS assay to identify small molecule antagonists of the androgen receptor (AR) signaling pathway using the MDA cell line - cell viability counter screen (AID 743041; also: nearly all actives have a fitted effect of over 45% in size). The method, boiled down:
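Same-well cytotoxicity was assessed by CellTiter-Fluor in MDA-kb2 AR-luc cells after 16 h of compound treatment under R1881 agonism.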

The nature of experiment [6]: qHTS assay to identify small molecule antagonists of the thyroid receptor (TR) signaling pathway - cell viability counter screen (AID 743064). Also: nearly all actives have a fitted effect of over 50% in size. The method, boiled down: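 Compounds were tested on GH3.TRE-Luc cells in the presence of T3 at 1 nM final. Following 23.5 h at 37 °C, cell viability was quantified by CellTiter-Fluor.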
Experiment [7] can be described thus: qHTS assay to identify small molecule antagonists of the thyroid receptor (TR) signaling pathway (AID 743065). Also: series mostly up to about 70 µM; nearly all actives have a fitted effect of over 55% in size. In short, it runs like this:
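GH3.TRE-Luc rat pituitary cells (two TREs driving luciferase) were dosed with compound, then stimulated with 1 nM T3 (final) for 23.5 h at 37 C. ONE-Glo luminescence was the read-out, with CellTiter-Fluor fluorescence as the cytotoxicity counter-screen.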

Experiment [8] deals with thyroid hormone receptor (rat, GH3 cells). Description: qHTS assay to identify small molecule agonists of the thyroid receptor (TR) signaling pathway (AID 743066; calls by dose curve).
Experiment [9] addresses Estrogen receptor (Homo sapiens) (UniProt P03372). Nature of the experiment: qHTS assay to identify small molecule antagonists of the estrogen receptor alpha (ER-alpha) signaling pathway (AID 743069; active = well fitted curve in the direction sought with a large enough effect in the signal ratio in the repeat runs, not every such curve was filed as active; the % refers to the signal ratio). The method, boiled down:
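Reporter cells (ER-alpha-bla, HEK293 background) are conditioned overnight in stripped-serum medium (2% charcoal-stripped FBS). Compound and 17beta-estradiol exposure runs 18 hr at 37C, 5% CO2.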

Experiment [10] can be described thus: qHTS assay to identify small molecule antagonists of the estrogen receptor alpha (ER-alpha) signaling pathway - cell viability counter screen (AID 743074; calls by dose curve;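 also: HEK293 cells carrying ER-alpha-UAS-bla reporter stimulated with 17beta-estradiol; nearly all actives have a fitted effect of over 45% in size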).
Experiment [11] has as its target Estrogen receptor (Homo sapiens) (UniProt P03372). Nature of the experiment: qHTS assay to identify small molecule agonists of the estrogen receptor alpha (ER-alpha) signaling pathway (AID 743075; calls by dose curve).
Experiment [12] has the same target. Description: qHTS assay to identify small molecule agonists of the estrogen receptor alpha (ER-alpha) signaling pathway using the BG1 cell line (AID 743079). Also: nearly all actives have a fitted effect of over 20% in size. Also: potency is read from the fitted curve at half-maximal effect.
Experiment [13] is described as follows: qHTS assay to identify small molecule antagonists of the estrogen receptor alpha (ER-alpha) signaling pathway using the BG1 cell line (AID 743080; calls by dose curve;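 also: BG1 cells stimulated with 17beta-estradiol alongside compound; series mostly up to about 70 µM; nearly all actives have a fitted effect of over 25% in size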). The method, boiled down:
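Endogenous full-length ER-alpha in BG1-Luc-4E2 cells drives a stably integrated 4×ERE luciferase gene; compounds were tested against 17beta-estradiol over 21.5 h, with luminescence and multiplexed viability fluorescence recorded.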

Experiment [14] can be described thus: qHTS assay to identify small molecule antagonists of the estrogen receptor alpha (ER-alpha) signaling pathway using the BG1 cell line - cell viability counter screen (AID 743081).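 Also: compound given together with 17beta-estradiol as the ER stimulus; series mostly up to about 70 µM; nearly all actives have a fitted effect of over 45% in size.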
Experiment [15] deals with Aromatase (Homo sapiens) (UniProt P11511). Description: qHTS assay to identify aromatase inhibitors (AID 743083). Also: series mostly up to about 70 µM; nearly all actives have a fitted effect of over 55% in size.
Experiment [16] in a line: qHTS assay for identifying genotoxic compounds that show differential cytotoxicity against isogenic chicken DT40 cell lines with known DNA damage response pathways - wild type cell line (AID 743012). Also: nearly all actives have a fitted effect of over 60% in size. In short, it runs like this: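 Parental DNA repair-proficient DT40 cells, 300 per well, were pre-incubated ~0.5 h at 37 C/5% CO2, pin-dosed with compounds in DMSO, then incubated 40 h. Viability was read as CellTiter-Glo luminescence after 30 min at room temperature.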

In experiment [17] the target is Androgen receptor (Homo sapiens) (UniProt P10275). Description: qHTS assay to identify small molecule antagonists of the androgen receptor (AR) signaling pathway (AID 743035; active = well fitted inhibition curve with a large enough effect in the signal ratio in the repeat runs, not every such curve was filed as active; the % refers to the signal ratio). In short, it runs like this:
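HEK293 cells stably carrying a UAS-driven beta-lactamase reporter (AR-UAS-bla GripTite) were plated for 4 h at 37C, then given compound and the agonist R1881 and incubated 16 h. Reporter activity was read by LiveBLAzer B/G FRET fluorescence after 2 h at room temperature.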

Experiment [18] has the same target. Nature of the experiment: qHTS assay to identify small molecule agonists of the androgen receptor (AR) signaling pathway using the MDA cell line (AID 743040; also: nearly all actives have a fitted effect of over 20% in size). The method, boiled down: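 Human breast carcinoma MDA-kb2 reporter cells (MMTV-luc, AR/GR elements) were treated for 16 h at 37C in 0% CO2 following a 5 h settling period. Signal was quantified by ONE-Glo luminescence.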

Experiment [19] has the same target. Description: qHTS assay to identify small molecule antagonists of the androgen receptor (AR) signaling pathway using the MDA cell line (AID 743042; also: nearly all actives have a fitted effect of over 55% in size). In short, it runs like this:
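MDA-kb2 breast carcinoma cells carrying MMTV-luciferase (AR/GR responsive) were co-treated with compounds and the agonist R1881 for 16 h at 37C. Inhibition read as ONE-Glo luminescence; CellTiter-Fluor fluorescence measured in parallel for cytotoxicity.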

Sequence of Androgen receptor (Homo sapiens) (P10275 whole entry, looked up): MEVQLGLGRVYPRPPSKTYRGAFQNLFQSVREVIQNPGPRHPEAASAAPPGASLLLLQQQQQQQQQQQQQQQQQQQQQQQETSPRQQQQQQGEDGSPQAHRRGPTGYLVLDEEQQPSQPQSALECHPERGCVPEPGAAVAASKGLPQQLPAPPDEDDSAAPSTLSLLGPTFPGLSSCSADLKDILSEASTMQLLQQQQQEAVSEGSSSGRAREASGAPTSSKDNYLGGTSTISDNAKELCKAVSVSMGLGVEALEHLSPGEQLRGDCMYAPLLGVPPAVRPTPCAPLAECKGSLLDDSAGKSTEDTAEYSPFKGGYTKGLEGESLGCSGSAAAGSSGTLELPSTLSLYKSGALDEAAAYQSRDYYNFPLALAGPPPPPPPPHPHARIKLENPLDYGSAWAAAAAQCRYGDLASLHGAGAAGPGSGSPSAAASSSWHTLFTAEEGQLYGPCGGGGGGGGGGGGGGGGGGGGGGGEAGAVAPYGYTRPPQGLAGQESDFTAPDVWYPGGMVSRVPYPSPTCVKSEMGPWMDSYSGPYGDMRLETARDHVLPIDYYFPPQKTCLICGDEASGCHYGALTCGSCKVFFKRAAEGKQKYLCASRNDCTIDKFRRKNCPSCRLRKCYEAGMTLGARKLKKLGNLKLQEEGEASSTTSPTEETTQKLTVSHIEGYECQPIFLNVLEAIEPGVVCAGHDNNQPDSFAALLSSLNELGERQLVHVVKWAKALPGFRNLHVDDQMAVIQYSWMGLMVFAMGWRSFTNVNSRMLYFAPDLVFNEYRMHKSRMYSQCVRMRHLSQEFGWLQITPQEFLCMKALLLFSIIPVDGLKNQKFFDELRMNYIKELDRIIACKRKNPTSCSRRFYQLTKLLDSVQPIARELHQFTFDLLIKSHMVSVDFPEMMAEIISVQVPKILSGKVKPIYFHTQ
Sequence of Estrogen receptor (Homo sapiens) (P03372 whole entry, looked up): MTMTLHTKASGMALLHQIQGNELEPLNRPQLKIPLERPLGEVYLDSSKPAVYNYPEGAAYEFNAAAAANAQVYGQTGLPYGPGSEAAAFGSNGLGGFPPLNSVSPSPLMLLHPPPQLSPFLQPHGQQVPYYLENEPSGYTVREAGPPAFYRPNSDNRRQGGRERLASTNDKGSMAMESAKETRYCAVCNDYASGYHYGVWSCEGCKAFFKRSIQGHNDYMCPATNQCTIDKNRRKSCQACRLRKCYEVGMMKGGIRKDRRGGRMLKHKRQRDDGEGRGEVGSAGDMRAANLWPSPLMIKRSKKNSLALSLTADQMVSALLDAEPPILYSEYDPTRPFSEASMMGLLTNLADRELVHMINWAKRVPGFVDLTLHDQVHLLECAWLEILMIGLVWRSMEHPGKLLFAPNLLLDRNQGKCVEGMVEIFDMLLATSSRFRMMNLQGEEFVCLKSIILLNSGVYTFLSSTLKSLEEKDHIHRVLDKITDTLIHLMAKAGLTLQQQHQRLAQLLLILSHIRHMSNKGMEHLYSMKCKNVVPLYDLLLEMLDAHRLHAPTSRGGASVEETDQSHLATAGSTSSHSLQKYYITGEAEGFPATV
Sequence of Aromatase (Homo sapiens) (P11511 whole entry, looked up): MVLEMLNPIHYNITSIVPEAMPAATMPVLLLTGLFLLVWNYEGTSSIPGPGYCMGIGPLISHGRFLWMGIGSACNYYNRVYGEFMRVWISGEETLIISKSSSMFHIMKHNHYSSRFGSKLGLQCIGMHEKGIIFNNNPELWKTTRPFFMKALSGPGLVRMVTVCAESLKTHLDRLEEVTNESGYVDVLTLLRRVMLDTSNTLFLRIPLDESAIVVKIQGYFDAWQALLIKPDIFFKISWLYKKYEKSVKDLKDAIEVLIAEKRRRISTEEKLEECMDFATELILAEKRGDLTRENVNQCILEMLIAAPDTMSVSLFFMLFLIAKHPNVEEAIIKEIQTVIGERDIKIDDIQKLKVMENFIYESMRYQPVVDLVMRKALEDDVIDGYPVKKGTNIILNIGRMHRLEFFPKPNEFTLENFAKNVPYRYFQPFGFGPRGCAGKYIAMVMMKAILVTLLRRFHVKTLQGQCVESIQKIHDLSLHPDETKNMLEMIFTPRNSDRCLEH

Turning to `CN(C)C(C)(C)CO`, the outcome in experiment [1], in experiment [4], in [8], in experiment [9], in experiment [10] and in [13] was inactive. Besides, the compound was called inactive in experiment [15]. For the same compound, the Potency result in experiment [2], in [3], in experiment [5], in experiment [6], in experiment [7] and in experiment [11] was “inactive” throughout. Moreover, in experiment [14], the Potency entry was “inactive”. Besides, the Potency in experiment [12] is 77 µM (active).
For the compound `O=Cc1cc2ccccc2o1`, the result in experiment [1], in [4], in experiment [10] and in experiment [15] was inactive. The Potency entry in experiment [16], in [3], in experiment [5], in experiment [6] and in experiment [14] was “inactive” each time.
On to `Cc1ncc([N+](=O)[O-])n1CC(C)O` (configuration not stated), for which the call in experiment [1], in [4], in experiment [8], in [10], in [13] and in experiment [15] was inactive. The Potency result in experiment [16], in experiment [3], in experiment [5], in experiment [6], in [7] and in experiment [11] was “inactive” throughout. For the same compound, the Potency result in [12] and in [14] was “inactive” each time.
With `CC(O)COC(C)(C)C` (configuration not stated), the compound was called inactive in experiment [1], in experiment [4], in experiment [8], in experiment [10] and in experiment [15]. In addition, the Potency result in experiment [16], in experiment [3], in [5], in experiment [6], in experiment [7] and in [14] was “inactive” throughout.
Consider `CCCCCCCCCCCCCCCCCC#N`, for which the compound was classed as inactive in experiment [1], in experiment [4], in [8], in experiment [10], in experiment [13] and in [15]. For the same compound, the Potency result in experiment [16], in experiment [3], in experiment [5], in experiment [6], in experiment [7] and in [11] was “inactive” throughout. The Potency entry in [12] is “inactive”.
Take `CC(=O)OC1CCCCC1C(C)(C)C` (configuration not stated): the compound was called inactive in experiment [1], in [4], in [17], in experiment [19], in experiment [8] and in experiment [9]. Further, the outcome in experiment [10], in [13] and in experiment [15] was inactive. For the same compound, the Potency result in [2], in [3], in [18], in [5], in experiment [6] and in [7] was “inactive” in each case. The Potency result in experiment [11], in experiment [12] and in experiment [14] was “inactive” throughout.
In the case of `C=CCOC(=O)CCCCCC`, the compound was called inactive in experiment [1], in experiment [4], in experiment [17], in experiment [19], in [10] and in experiment [15]. Also, the Potency result in experiment [2], in experiment [3], in experiment [18], in [5], in experiment [6] and in experiment [14] was “inactive” throughout.
In the case of `CC(=O)Nc1ccc(OC(=O)c2ccccc2OC(C)=O)cc1`, the compound was classed as inactive in experiment [1], in experiment [4], in experiment [8], in [10], in [13] and in experiment [15]. Besides, the Potency entry in experiment [16], in experiment [3], in experiment [5], in experiment [6], in [7] and in experiment [11] was “inactive” throughout. For the same compound, the Potency result in [12] and in experiment [14] was “inactive” throughout.
With `c1ccc2c(CC3=NCCN3)cccc2c1`, the result in [1], in [4], in [8], in experiment [10], in [13] and in [15] was inactive. The Potency result in [16], in experiment [3], in experiment [5], in experiment [6], in [7] and in experiment [14] was “inactive” in each case.
Regarding `Cc1cccc(Cl)c1`, the result in experiment [1], in experiment [4], in experiment [8], in experiment [10] and in experiment [15] was inactive. In addition, the Potency entry in [16], in experiment [3], in experiment [5], in experiment [6], in experiment [7] and in experiment [14] was “inactive” each time.
On to `CCC/C=C(\C=O)CC`, for which the compound was classed as inactive in experiment [1], in experiment [4], in [8], in [10], in [13] and in [15]. Moreover, the Potency entry in [16], in [3], in experiment [5], in [6], in experiment [7] and in experiment [11] was “inactive” each time. In addition, the Potency entry in experiment [12] and in experiment [14] was “inactive” throughout.
Take `C=C(C)C1CC=C(C)C(=O)C1` (configuration not stated): the call in [1], in experiment [4], in [8], in experiment [10] and in experiment [15] was inactive. The Potency entry in [16], in [3], in [5], in experiment [7] and in experiment [14] was “inactive” each time.
Regarding `CCCCCCC1(C)CCC(=O)O1` (configuration not stated), the compound was called inactive in [1], in experiment [4], in [8], in experiment [9], in experiment [13] and in [15]. Besides, the Potency entry in experiment [2], in experiment [3], in [5], in experiment [6], in [7] and in [11] was “inactive” in each case. The Potency entry in [12] and in experiment [14] was “inactive” each time.
